± gives the standard deviation.
The molecules below were run on RAW-Dual (murine macrophage reporter line) (assay: IRF reporter (Lucia luciferase) activity fold change vs agonist alone; higher = enhanced IRF activity). Settings: modulator concentration 10 µM; agonist: MPLA […].
Procedure, shortened: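 Compound reached 10 μM final in each well by pin transfer, onto RAW-Dual murine macrophage reporter cells seeded at 50 000 per well in 384-well plates. After 1 hour at 37 °C, the cells were stimulated overnight with a PRR agonist. SEAP in the supernatant was read with QUANTI-Blue at 620 nm absorbance for NF-κB, and Lucia luciferase was read with QUANTI-Luc luminescence for IRF. Each signal was turned into fold change against the mean agonist-only control on the same plate, and two replicate plates were averaged with propagated errors.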

In order of falling IRF reporter:
1. Clc1cccc(OCCCOc2cccc3cccnc23)c1  2.83 ± 0.56
2. Cl.O[C@@H](c1cc(C(F)(F)F)nc2c(C(F)(F)F)cccc12)[C@H]1CCCCN1  2.25 ± 0.17
3. O=C(O)C=Cc1ccc(S(=O)(=O)NCc2cccnc2)cc1  1.72 ± 0.19
4. CNc1ccc([N+](=O)[O-])cc1-n1cnc(-c2ccc([N+](=O)[O-])cc2)c1  1.58 ± 0.15
5. c1ccc(CN2CCN(c3cc(-c4cccnc4)n[nH]3)CC2)cc1  1.56 ± 0.59
6. Cc1ccc(C=C2Oc3c(ccc(O)c3CN3CCN(CCO)CC3)C2=O)cc1  1.55 ± 0.3
7. CC12CC3(C)CC(C)(C1)CC(C(=O)NC(C)(C)CO)(C2)C3  1.52 ± 0.16
8. O=C(O)c1ccc(NCn2nnc3ccccc32)cc1  1.51 ± 0.23
9. C1=C(c2ccccc2)Nc2nnnn2C1c1ccccc1 (stereo not given)  1.46 ± 0.36
10. COc1ccc(CNC2CCCc3ccccc32)c(OC)c1C (stereo not given)  1.42 ± 0.29
11. COc1ccc2c(C)nc(Nc3nc(C)cc(-c4ccccc4)n3)nc2c1  1.37 ± 0.17
12. CCCc1nn(C)c2c(=O)[nH]c(-c3cc(S(=O)(=O)N4CCN(C)CC4)ccc3OCC)nc12  1.37 ± 0.22
13. COc1cc2c(Oc3ccc4[nH]c(C)cc4c3F)ncnc2cc1OCCCN1CCCC1  1.35 ± 0.12
14. Cc1ccc(-n2nc(C(C)(C)C)cc2NC(=O)NCc2cc(F)ccc2Oc2ccc3c(cnn3CCO)c2)cc1  1.24 ± 0.44
15. Cc1ccc(C2C=C(c3ccccc3)Nc3ncnn32)cc1 (stereo not given)  1.23 ± 0.35
16. CC(C(=O)O)c1ccc(C(=O)c2cccs2)cc1 (stereo not given)  1.23 ± 0.14
17. Cc1cc(C)n(CCC(=O)N2CCc3nc4ccc(F)cn4c(=O)c3C2)n1  1.21 ± 0.12
18. COc1ccc(N2C(=O)C(=Cc3ccc([N+](=O)[O-])s3)SC2=S)cc1  1.2 ± 0.26
19. CC(C)(C(=O)O)c1ccc(C(O)CCCN2CCC(C(O)(c3ccccc3)c3ccccc3)CC2)cc1.Cl (stereo not given)  1.19 ± 0.09
20. CCOC(=O)c1sc(NN=Cc2cccc(Cl)c2)nc1C  1.18 ± 0.18
21. N#Cc1cc(OC2CCSC2)nc2ccccc12 (stereo not given)  1.15 ± 0.16
22. COc1cc2c(cc1OC)C1Cc3ccc(OC)c(OC)c3CN1CC2 (stereo not given)  1.15 ± 0.17
23. Cc1ccc(S(=O)(=O)NC(=O)NN2CC3CCCC3C2)cc1 (stereo not given)  1.14 ± 0.088
24. CCC(=O)Nc1ccc(S(=O)(=O)NCC2CCN(c3ncc(F)cn3)CC2)c(C)c1  1.08 ± 0.093
25. Cl.Fc1ccc(C2CCNCC2COc2ccc3c(c2)OCO3)cc1 (stereo not given)  1.07 ± 0.15
26. Cc1ccc(-n2c(C)cc(C=NNC(=O)CN3CCOCC3)c2C)c(C)c1  1.07 ± 0.082
27. CCCCC1=NC2(CCCC2)C(=O)N1Cc1ccc(-c2ccccc2-c2nnn[nH]2)cc1 [Prestw-1736]  1.06 ± 0.18
28. COC(=O)C1=CN(C2CC2)C=C(C(=O)OC)C1c1ccccc1Cl  1.06 ± 0.17
29. CC1CC(C)CN(S(=O)(=O)CCCOc2ccc3c(c2)OCO3)C1 (stereo not given)  1.05 ± 0.14
30. CC1(C)CC(=O)c2sc(NC(=O)c3ccccc3)nc2C1  1.02 ± 0.12
31. O=c1[nH]c(=O)n([C@H]2C[C@H](O)[C@@H](CO)O2)cc1I  0.967 ± 0.15
32. CN1CCN(C(=O)CN2C(=O)c3cccc4cccc(c34)C2=O)CC1  0.967 ± 0.26
33. O=C(O[C@@H]1C[C@@H]2C[C@@H]3C[C@H](C1)N2CC3=O)c1c[nH]c2ccccc12 [Prestw-1510]  0.958 ± 0.18
34. COc1cc(C(=O)O)ccc1NC(=O)[C@@H]1N[C@@H](CC(C)(C)C)[C@](C#N)(c2ccc(Cl)cc2F)[C@H]1c1cccc(Cl)c1F  0.952 ± 0.34
35. CC(O)(CNC(=O)CSc1ccc(F)cc1)c1ccc(-c2ccccc2)cc1 (stereo not given)  0.921 ± 0.1
36. NC(=O)c1cn(Cc2c(F)cccc2F)nn1  0.906 ± 0.12
37. N=C(N)Nc1ccc(Cl)cc1  0.885 ± 0.099
38. CC(=O)N1CCN=C1SCc1cccc(C(F)(F)F)c1  0.88 ± 0.08
39. Cc1cn([C@H]2C=C[C@@H](CO)O2)c(=O)[nH]c1=O [Prestw-1279]  0.877 ± 0.13
40. Nc1nc(=O)n([C@@H]2CS[C@H](CO)O2)cc1F  0.836 ± 0.21
